# According to ChEMBL document CHEMBL1961873, “Compounds: GSK PKIS; Assays: Nanosyn kinase panel” (2012):
# Tests used:
# [1] = target: Serine/threonine-protein kinase MARK2 (Homo sapiens) (UniProt Q7KZI7); details: at 1 µM
# [2] = target: PAS domain-containing serine/threonine-protein kinase (Homo sapiens) (UniProt Q96RG2); details: at 0.1 µM
# [3] = target: PAS domain-containing serine/threonine-protein kinase (Homo sapiens) (UniProt Q96RG2); details: at 1 µM
# [4] = target: Phosphorylase b kinase gamma catalytic chain, skeletal muscle/heart isoform (Homo sapiens) (UniProt Q16816); details: at 0.1 µM
# [5] = target: Phosphorylase b kinase gamma catalytic chain, skeletal muscle/heart isoform (Homo sapiens) (UniProt Q16816); details: at 1 µM
# [6] = target: T1, Phosphorylase b kinase gamma catalytic chain, liver/testis isoform (Homo sapiens) (UniProt P15735); details: at 0.1 µM
# T1 sequence (whole entry): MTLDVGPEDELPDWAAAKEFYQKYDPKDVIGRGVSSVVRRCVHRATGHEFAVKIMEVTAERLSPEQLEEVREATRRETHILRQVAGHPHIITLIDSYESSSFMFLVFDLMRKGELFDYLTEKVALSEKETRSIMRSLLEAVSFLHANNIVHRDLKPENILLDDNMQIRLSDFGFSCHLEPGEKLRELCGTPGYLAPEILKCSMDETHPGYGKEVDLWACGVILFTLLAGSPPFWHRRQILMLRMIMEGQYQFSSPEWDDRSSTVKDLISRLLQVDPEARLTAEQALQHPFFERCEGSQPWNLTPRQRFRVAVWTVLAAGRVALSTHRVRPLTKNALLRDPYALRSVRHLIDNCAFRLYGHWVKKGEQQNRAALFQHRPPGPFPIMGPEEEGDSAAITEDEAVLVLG
# [7] = target: T1, Phosphorylase b kinase gamma catalytic chain, liver/testis isoform (Homo sapiens); details: at 1 µM
# [8] = target: Serine/threonine-protein kinase pim-1 (Homo sapiens) (UniProt P11309); details: at 0.1 µM
# [9] = target: Serine/threonine-protein kinase pim-1 (Homo sapiens) (UniProt P11309); details: at 1 µM
# [10] = target: Serine/threonine-protein kinase pim-2 (Homo sapiens) (UniProt Q9P1W9); details: at 0.1 µM;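 further: reported value is the mean percent inhibition of PIM2, measured in the GSK PKIS kinase inhibitor set screen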
# Serine/threonine-protein kinase pim-2 (Homo sapiens), sequence (Q9P1W9 whole entry, looked up): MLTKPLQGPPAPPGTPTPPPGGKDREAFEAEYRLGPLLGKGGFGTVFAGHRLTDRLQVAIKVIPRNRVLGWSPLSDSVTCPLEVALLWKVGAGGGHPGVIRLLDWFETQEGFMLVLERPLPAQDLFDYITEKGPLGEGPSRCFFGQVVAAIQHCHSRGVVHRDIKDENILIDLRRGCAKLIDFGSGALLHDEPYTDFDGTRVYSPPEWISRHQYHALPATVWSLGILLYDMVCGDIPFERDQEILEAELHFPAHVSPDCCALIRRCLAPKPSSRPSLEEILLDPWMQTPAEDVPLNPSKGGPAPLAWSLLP
# Serine/threonine-protein kinase pim-1 (Homo sapiens), sequence (P11309 whole entry, looked up): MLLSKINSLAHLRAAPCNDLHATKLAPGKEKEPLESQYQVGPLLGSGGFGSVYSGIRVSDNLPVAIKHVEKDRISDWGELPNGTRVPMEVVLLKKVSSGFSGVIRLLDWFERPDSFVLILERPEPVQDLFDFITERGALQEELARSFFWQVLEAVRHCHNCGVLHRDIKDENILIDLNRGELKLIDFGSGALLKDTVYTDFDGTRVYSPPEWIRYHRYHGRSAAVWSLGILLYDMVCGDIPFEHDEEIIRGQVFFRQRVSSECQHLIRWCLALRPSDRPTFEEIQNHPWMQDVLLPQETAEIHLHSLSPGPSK
# PAS domain-containing serine/threonine-protein kinase (Homo sapiens), sequence (Q96RG2 whole entry, the tested form may be a part, canonical isoform): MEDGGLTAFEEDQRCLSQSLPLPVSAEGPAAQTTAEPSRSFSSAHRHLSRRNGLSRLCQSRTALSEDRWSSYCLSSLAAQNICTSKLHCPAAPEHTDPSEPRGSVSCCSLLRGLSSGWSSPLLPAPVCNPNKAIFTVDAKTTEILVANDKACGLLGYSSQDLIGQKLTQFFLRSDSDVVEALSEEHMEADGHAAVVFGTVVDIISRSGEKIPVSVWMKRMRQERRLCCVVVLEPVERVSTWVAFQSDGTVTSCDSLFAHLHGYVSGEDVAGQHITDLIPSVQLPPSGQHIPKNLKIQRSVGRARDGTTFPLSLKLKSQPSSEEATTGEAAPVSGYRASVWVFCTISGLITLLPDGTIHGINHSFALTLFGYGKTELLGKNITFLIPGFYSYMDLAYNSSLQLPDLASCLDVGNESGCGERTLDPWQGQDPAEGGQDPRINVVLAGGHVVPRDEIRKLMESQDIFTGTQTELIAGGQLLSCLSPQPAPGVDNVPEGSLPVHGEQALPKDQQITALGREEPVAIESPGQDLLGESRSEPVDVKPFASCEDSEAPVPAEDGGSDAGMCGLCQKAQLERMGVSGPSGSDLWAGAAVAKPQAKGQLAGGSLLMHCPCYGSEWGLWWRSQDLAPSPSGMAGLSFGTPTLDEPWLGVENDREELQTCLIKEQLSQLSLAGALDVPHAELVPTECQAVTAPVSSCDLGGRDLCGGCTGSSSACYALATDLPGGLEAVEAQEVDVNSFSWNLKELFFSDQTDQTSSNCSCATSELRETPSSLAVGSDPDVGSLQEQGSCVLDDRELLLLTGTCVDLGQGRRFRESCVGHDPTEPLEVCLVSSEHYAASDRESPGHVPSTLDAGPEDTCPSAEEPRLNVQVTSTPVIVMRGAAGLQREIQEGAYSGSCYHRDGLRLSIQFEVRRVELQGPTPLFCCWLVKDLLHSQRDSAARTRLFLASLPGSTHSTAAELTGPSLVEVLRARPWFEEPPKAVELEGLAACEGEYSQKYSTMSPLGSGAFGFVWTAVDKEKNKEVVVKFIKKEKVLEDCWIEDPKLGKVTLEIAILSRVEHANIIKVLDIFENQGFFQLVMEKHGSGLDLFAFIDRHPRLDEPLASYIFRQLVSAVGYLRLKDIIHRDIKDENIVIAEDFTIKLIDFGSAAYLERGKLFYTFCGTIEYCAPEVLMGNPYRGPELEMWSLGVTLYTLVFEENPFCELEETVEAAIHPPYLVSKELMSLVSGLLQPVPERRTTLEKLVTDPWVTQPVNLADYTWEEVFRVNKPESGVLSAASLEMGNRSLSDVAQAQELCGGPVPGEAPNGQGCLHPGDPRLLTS
# Phosphorylase b kinase gamma catalytic chain, skeletal muscle/heart isoform (Homo sapiens), sequence (Q16816 whole entry, looked up, canonical isoform): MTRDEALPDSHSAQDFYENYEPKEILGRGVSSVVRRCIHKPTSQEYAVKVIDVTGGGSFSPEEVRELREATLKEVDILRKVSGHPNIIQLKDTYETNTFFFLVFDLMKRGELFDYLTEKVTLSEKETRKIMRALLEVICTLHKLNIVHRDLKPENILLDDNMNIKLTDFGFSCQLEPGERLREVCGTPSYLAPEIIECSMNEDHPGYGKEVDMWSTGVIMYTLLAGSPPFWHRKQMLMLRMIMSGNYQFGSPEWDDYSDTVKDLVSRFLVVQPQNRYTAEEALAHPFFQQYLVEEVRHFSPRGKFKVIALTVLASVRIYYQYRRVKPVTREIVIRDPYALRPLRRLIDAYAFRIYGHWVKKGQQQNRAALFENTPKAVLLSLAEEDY
# Serine/threonine-protein kinase MARK2 (Homo sapiens), sequence (Q7KZI7 whole entry, the tested form may be a part): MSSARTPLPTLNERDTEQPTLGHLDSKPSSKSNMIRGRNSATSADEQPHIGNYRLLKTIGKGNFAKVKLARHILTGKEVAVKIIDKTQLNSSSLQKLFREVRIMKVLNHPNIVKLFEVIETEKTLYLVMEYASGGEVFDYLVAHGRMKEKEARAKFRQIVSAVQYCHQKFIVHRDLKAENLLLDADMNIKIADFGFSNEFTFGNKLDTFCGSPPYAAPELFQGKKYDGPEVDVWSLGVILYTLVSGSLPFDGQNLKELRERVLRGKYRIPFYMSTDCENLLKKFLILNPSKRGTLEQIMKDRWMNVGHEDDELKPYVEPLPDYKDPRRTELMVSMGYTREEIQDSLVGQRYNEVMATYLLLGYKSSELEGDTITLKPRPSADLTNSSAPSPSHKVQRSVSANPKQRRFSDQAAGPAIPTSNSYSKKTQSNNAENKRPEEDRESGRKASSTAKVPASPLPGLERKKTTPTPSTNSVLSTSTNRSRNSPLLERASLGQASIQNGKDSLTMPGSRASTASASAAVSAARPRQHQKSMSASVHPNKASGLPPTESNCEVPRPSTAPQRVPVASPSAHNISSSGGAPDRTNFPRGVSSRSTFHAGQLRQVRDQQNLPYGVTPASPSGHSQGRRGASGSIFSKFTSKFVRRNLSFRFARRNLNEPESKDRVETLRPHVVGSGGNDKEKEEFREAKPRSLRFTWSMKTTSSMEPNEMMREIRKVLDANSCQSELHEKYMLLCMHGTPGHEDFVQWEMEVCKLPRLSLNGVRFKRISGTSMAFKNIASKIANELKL
SMILES,inhibition [1] [%],inhibition [2] [%],inhibition [3] [%],inhibition [4] [%],inhibition [5] [%],inhibition [6] [%],inhibition [7] [%],inhibition [8] [%],inhibition [9] [%],inhibition [10] [%]
CNC(=O)c1cncc(/C=C/c2ccccc2C)c1,0.45,0.44,0.95,4.3,7.61,6.36,7.42,0.05,2.22,0.15
CN(c1ccc(NC(=O)NCCN2CCOCC2)cc1)c1ccnc(Nc2ccc(CS(C)(=O)=O)cc2)n1,2.47,0.41,2.08,2.5,5.5,2.91,6.71,0.61,-0.22,0.04
Cc1c2ccc(N(C)c3ccnc(Nc4cccc(S(N)(=O)=O)c4)n3)cc2nn1C,4.84,0.26,-1.92,4.4,7.27,4.88,3.28,0.43,1.01,-3.44
CC1=C(C(=O)Nc2ccc3[nH]nc(C)c3c2)C(c2ccc(C(F)(F)F)cc2)CC(=O)N1 (stereo not given),4.76,0.2,-1.78,4.32,0.7,2.48,-2.45,1.05,0,0
NS(=O)(=O)c1cccc(N/C=C2\C(=O)Nc3ccccc32)c1,12.6,-0.26,-1.04,7.73,33.3,5.62,13.4,0.75,0.73,-0.33
COc1cccc(Nc2nccc(-c3cnn4ncccc34)n2)c1,21.4,-0.19,-1.63,2.67,27.6,4.4,18.8,0.85,6.56,0.37
COc1cc2c(cc1Nc1nc(Nc3cccc(F)c3C(N)=O)c3cc[nH]c3n1)N(C(=O)CN1CCN(C(C)C)CC1)CC2,3.63,-0.77,-0.72,0.29,9.54,3.29,5.63,1.43,0.21,-0.02
CCN1CCC(C(=O)Nc2n[nH]c3nnc(-c4cccc(F)c4F)cc23)CC1,1.95,1.35,0.26,1.99,4.68,-0.86,-1.05,-0.82,0.91,0.04
c1cnn2ncc(-c3ccnc(NCCCN4CCOCC4)n3)c2c1,-1.01,-1.6,-2.98,4.51,4.16,4.4,2.46,-0.24,1.23,-0.27
COc1cc(N2CCN(C(C)C)CC2)ccc1Nc1nc(Nc2cccc3ncccc23)c2cc[nH]c2n1,1.39,-0.26,-0.72,2.93,28.6,-1.68,0.96,0.12,0.51,-0.9
Cn1c(-c2nonc2N)nc2cnccc21,4.69,0.4,-0.76,1.82,0.15,4.05,1.59,2.15,16.4,-0.31
Fc1cccc(COc2ccc(Nc3ncncc3C#Cc3ccccc3)cc2Cl)c1,1.05,0.76,1.64,3.8,5.87,5.59,8.15,0.46,1.07,0.52
CS(=O)(=O)CCNCc1ccoc1-c1ccc2ncnc(Nc3ccc(OCc4ccccc4)cc3)c2c1,-2.18,1.27,0.16,2.12,3.12,0.65,0.15,0.23,-0.94,0.1
COc1ccc(Nc2ncc(-c3ccccc3)o2)cc1OC,16.8,0.54,0.81,5.28,28.9,0.22,2.01,1.41,2.22,1.11
CNC(=O)c1ncccc1Nc1nc(Nc2cc3c(cc2OC)CCCN3C(=O)CN(C)C)nc2[nH]ccc12,4.82,0.42,-3.51,5.77,26.6,5.37,3.8,18.9,65.9,1.04
N#Cc1ccc2c(-c3ccnc(NC4CC4)n3)c(-c3ccc(F)cc3)nn2c1,0.62,1.11,0.62,0.42,2.62,1.29,0.44,-0.01,-1.52,-0.15

SMILES,inhibition [1] [%],inhibition [2] [%],inhibition [3] [%],inhibition [4] [%],inhibition [5] [%],inhibition [6] [%],inhibition [7] [%],inhibition [8] [%],inhibition [9] [%],inhibition [10] [%]
CCS(=O)(=O)c1ccc(OC)c(Nc2ncc(-c3cccc(C(C)=O)c3)o2)c1,-4.12,0.37,2.34,1.7,10.4,3.37,6.45,0.82,1.66,-0.72
Cc1cc(O)cc(C)c1/C=C/c1cncc(C(N)=O)c1,1.96,0.45,-0.18,3.36,2.58,2.43,0.42,0.11,0.65,0.8
CCS(=O)(=O)c1ccc(OC)c(Nc2ncc(-c3cccc(F)c3)o2)c1,2.64,-0.05,-0.06,6.05,24.7,6.86,8.13,1.98,4.66,-0.96
O=C(O[C@H]1CN[C@H](C#Cc2cc3ncnc(Nc4ccc5c(ccn5Cc5cc(F)ccc5F)c4)c3s2)C1)N1CCOCC1,-0.27,0.1,-1.39,3.09,4.72,4.96,2.49,0.84,0.83,0.44
CS(=O)(=O)Nc1ccc(-c2cc(-c3ccccc3)cc(C(N)=O)c2N)cc1,4.64,-0.01,-0.36,1.44,4.26,1.4,0.02,0.69,1.67,-0.48
O=C(O[C@H]1CN[C@H](C#Cc2cc3ncnc(Nc4ccc(OCc5cccc(F)c5)c(Cl)c4)c3s2)C1)N1CCOCC1,-1.51,0.31,0.78,6.72,7.76,7.04,9.85,0.79,0.58,-0.36
CNC(=O)c1sc(-n2cnc3cc(OC)c(OC)cc32)cc1OCc1ccccc1C(F)(F)F,1.67,0.35,0.79,4.21,3.69,5.8,5.01,-0.73,-0.07,0.37
OCCCNc1nccc(-c2c(-c3ccc(F)cc3)nn3cc(C(F)(F)F)ccc23)n1,1.92,-0.08,-2.07,2.26,5.59,2.88,-0.79,0.12,1.6,0.32
N#Cc1cccc(Nc2ncc(-c3ccccc3)o2)c1,-0.47,0.37,2.05,2.95,12.9,1.85,6.04,0.15,0.29,0.1
CC(C)c1ccc(-c2cc(-c3c[nH]nc3-c3ccccn3)ccn2)cc1,-0.26,-0.36,-1.24,0.46,1.25,-0.69,-0.76,0.3,-0.2,-0.34
CN1CCC(n2cnc(-c3ccc(F)cc3)c2-c2ccnc(NCCO)n2)CC1,-0.08,0.82,0.93,2.34,5.88,4.56,7.31,0.34,1.55,0.95
COc1ccc(-c2nn3ncccc3c2-c2ccnc(Nc3ccc(F)c(F)c3)n2)cc1,0.59,1.16,1.41,8.48,10.2,4.94,9.5,0.43,0.69,1.57
CC1(C)CC(n2cnc(-c3ccc(F)cc3)c2-c2ccnc(N)n2)CC(C)(C)N1,0.44,-1.3,-0.73,3.51,2.36,-0.42,-1.13,0.93,1.49,0.4
CS(=O)(=O)Nc1ccc(-c2ccc3c(NC(=O)C4CC4)n[nH]c3c2)cc1,0.66,0.49,-0.44,1.67,5.46,3.59,-0.4,0.94,2,0.44
COc1ccc2ncn(-c3cc(O[C@H](C)c4ccccc4C(F)(F)F)c(C(N)=O)s3)c2c1,4.83,-0.55,0.78,1.28,3.44,-1.44,0.1,1.71,7.56,-0.14
